RGS4-Gao reg = modulates binding of RGS4 to human Galphao; Multiplexed bead flow cytometry; actives lie on both sides; binding response (% of control), % at 10 µM; hit rate 0.33% among 220,000; in the data active means binding response below about 49% or above about 150%; inactive means in between;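 further: fluorescent Galphao activated with aluminum fluoride binding bead-coupled RGS4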
Target sequence (P09471 whole entry, looked up): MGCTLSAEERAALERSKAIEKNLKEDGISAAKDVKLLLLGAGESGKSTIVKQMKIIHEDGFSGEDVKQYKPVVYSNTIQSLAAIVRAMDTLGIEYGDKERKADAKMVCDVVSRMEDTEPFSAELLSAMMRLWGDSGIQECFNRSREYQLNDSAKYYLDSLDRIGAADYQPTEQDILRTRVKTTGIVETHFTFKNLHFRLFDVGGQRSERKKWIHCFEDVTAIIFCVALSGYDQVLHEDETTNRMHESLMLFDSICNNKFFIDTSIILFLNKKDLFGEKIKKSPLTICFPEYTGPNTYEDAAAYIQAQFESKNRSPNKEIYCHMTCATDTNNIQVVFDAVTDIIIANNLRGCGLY
RGS7-Gao = modulates binding of RGS7 to human Galphao | P09471 | Multiplexed bead flow cytometry; actives lie on both sides | binding response (% of control), % at 10 µM | hit rate 0.35% among 220,000 | AID 1439; in the data active means binding response below about 49% or above about 150%; inconclusive means no clear call, values can overlap the other calls; inactive means in between;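 further: fluorescent Galphao held in activated GDP-AlF4 state binding bead-coupled RGS7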
RGS8-Gao = human RGS8-Galphao interaction regulation. P09471. multiplexed bead flow cytometry, RGS8-Galphao binding; actives lie on both sides. response (percent of control binding), % at 10 µM. hit rate 0.34% among 220,000; in the data active means response below about 60% or above about 140%; inactive means in between;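 further: Galphao activated as the GDP aluminium fluoride complex binding bead-coupled RGS8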
Avidin bead fluor = compound fluoresces at 488/530 nm on avidin beads | fluorescence (KMESF) at 10 µM | hit rate 0.38% among 220,000 | AID 1775 | compound fluorescence 488/530 nm, flow cytometry; stronger effect = higher value; in the data active means fluorescence above about 47
RGS16-Gao = modulates binding between human RGS16 and Galphao; O15492+P09471; bead-based flow cytometry RGS16-Galphao binding, fluorescence; actives lie on both sides; binding response (% of control), % at 10 µM; hit rate 0.38% among 220,000;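 further: Galphao activated by GDP with aluminum fluoride before binding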
Target sequence (O15492 whole entry, looked up): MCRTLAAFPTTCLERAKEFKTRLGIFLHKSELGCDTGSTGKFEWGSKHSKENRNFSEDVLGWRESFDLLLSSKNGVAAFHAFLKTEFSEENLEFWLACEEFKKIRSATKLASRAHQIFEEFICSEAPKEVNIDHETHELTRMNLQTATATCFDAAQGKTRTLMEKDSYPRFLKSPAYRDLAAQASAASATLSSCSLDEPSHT
Target sequence (P09471 whole entry, looked up): as the sequence (P09471 whole entry, looked up) above
GSH bead fluor = GSH bead compound fluorescence profile. fluorescence (KMESF) at 10 µM. hit rate 0.25% among 190,000. GSH beads flow cytometry, compound fluorescence 488/530 nm; stronger effect = higher value; in the data active means fluorescence above about 89;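 further: glutathione beads carrying GST-tagged Bcl family fusion proteins plus one bare bead set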
RGS4-Gao HTS = regulators of human RGS4-Galphao interaction; shares compounds with RGS16-Gao; RGS4–Galpha-o binding response, % at 10 µM; hit rate 99% among 1,600; multiplexed bead flow cytometry, RGS–Galpha-o binding; AID 1504;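 further: fluorescently labeled Galpha-o bound to GDP with aluminium fluoride binding biotinylated RGS beads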
Avidin counter = biotin-avidin bead binding disruption counter-screen; shares compounds with RGS16-Gao; streptavidin beads, fluorescein-biotin binding, flow cytometry; inhibition, % at 10 µM; 1,700 tested, under 10 active; AID 1783;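 active means inhibition above 50%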;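 further: median green fluorescence of gated singlet beads compared with DMSO control wells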
RGS8-Gao confirm = RGS8-Galphao interaction regulation, single point confirmation; AID 1836; hit rate 3% among 1,700; bead-based flow cytometry RGS8-Galphao binding, fluorescence; actives lie on both sides; binding response (% of control), % at 10 µM; shares compounds with RGS16-Gao; in the data active means binding response below about 72% or above about 130%; inactive means in between;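 further: Galphao activated as GDP AlF4 complex before binding bead RGS8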
RGS7-Gao confirm = RGS7-Galphao interaction regulation, single point confirmation | AID 1837 | response (percent of control binding), % at 10 µM | hit rate 7.8% among 1,700 | bead-based flow cytometry RGS7-Galphao binding; actives lie on both sides | shares compounds with RGS16-Gao; in the data active means response below about 75% or above about 130%; inactive means in between;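 further: fluorescent Galphao activated with GDP and aluminum fluoride binding bead-coupled RGS7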
RGS16-Gao conf = RGS16-Galphao interaction regulation, single point confirmation; shares compounds with RGS16-Gao; bead-based flow cytometry, RGS16-Galphao binding; actives lie on both sides; response (% of control binding), % at 10 µM; hit rate 4% among 1,700; in the data active means response below about 74% or above about 130%; inactive means in between;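 further: Galphao activated as the GDP aluminium fluoride complex binding bead-coupled RGS16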
RGS4-Gao single = RGS4-Galphao interaction regulation, single point confirmation; binding response (% of control), % at 10 µM; RGS4-Galphao binding, multiplexed bead flow cytometry; actives lie on both sides; AID 1840; shares compounds with RGS16-Gao; hit rate 4% among 1,700; in the data active means binding response below about 74% or above about 130%; inactive means in between
RGS19-Gao conf = RGS19-Galphao interaction regulation, single point confirmation; shares compounds with RGS16-Gao; bead-based flow cytometry RGS19-Galphao binding; actives lie on both sides; response (percent of control binding), % at 10 µM; hit rate 5% among 1,700; AID 1841; in the data active means response below about 50% or above about 160%; inactive means in between
Large screens that a line does not name were inactive (follow-up assays come after a bar, where shown); [ ] = dose if it differs, or a comment. Sampled rows, rich in hits. Any-hit rate of the full collection: about 1.2%. Unless noted, how the calls were made is not given here.

CC(C)NC(=O)c1ccc(C2SCC(=O)N2Cc2ccccc2)cc1 (stereo unspecified)	RGS4-Gao reg 267[activator], RGS7-Gao 254[activator], Avidin bead fluor 185, RGS16-Gao 346[activator] | Avidin counter inactive | RGS8-Gao confirm inactive | RGS7-Gao confirm 75 | RGS16-Gao conf inactive | RGS4-Gao single inactive | RGS19-Gao conf inactive
O=c1ccc2cc(S(=O)(=O)N3CCN(c4cc(Cl)ccc4Cl)CC3)ccc2o1	none (no result: RGS4-Gao reg, RGS7-Gao, RGS8-Gao, Avidin bead fluor, RGS16-Gao) | Avidin counter inactive | RGS8-Gao confirm inactive | RGS7-Gao confirm inactive | RGS16-Gao conf inactive | RGS4-Gao single inactive | RGS19-Gao conf inactive
CCOc1ccc(NC(=S)NC(=O)c2c(Br)cnn2C)c([N+](=O)[O-])c1	RGS4-Gao reg -39.7, RGS7-Gao -20.0, RGS8-Gao -1.6 | Avidin counter inactive | RGS8-Gao confirm inactive | RGS7-Gao confirm inactive | RGS16-Gao conf inactive | RGS4-Gao single inactive | RGS19-Gao conf inactive
O=C(NCC(=O)N1CCN(S(=O)(=O)/C=C/c2ccccc2)CC1)c1ccc(Cl)cc1	RGS7-Gao inconclusive (no result: GSH bead fluor)
CO/N=C/C(=N\Nc1ccc(OC)cc1)C(=O)c1ccc(F)cc1	RGS4-Gao reg 40, RGS7-Gao 35, RGS8-Gao 45 | Avidin counter inactive | RGS8-Gao confirm inactive | RGS7-Gao confirm inactive | RGS16-Gao conf inactive | RGS4-Gao single inactive | RGS19-Gao conf inactive
Cc1ccc(S(=O)(=O)N2CCC(C(=O)N3CCC[C@H]3C(=O)NC3CCS(=O)(=O)C3)CC2)cc1 (stereo partly specified)	RGS16-Gao -65 | RGS4-Gao HTS 85 | Avidin counter inactive | RGS8-Gao confirm inactive | RGS7-Gao confirm inactive | RGS16-Gao conf inactive | RGS4-Gao single inactive | RGS19-Gao conf inactive
CCOC(=O)c1ccccc1NC(=O)CN(c1ccc(OCC)cc1)S(C)(=O)=O	none
Cc1[nH]n(-c2ccccc2)c(=S)c1C=NCCCN=Cc1c(C)[nH]n(-c2ccccc2)c1=S	RGS8-Gao 52, RGS16-Gao -0.3 | RGS4-Gao HTS 92 | Avidin counter inactive | RGS8-Gao confirm inactive | RGS7-Gao confirm inactive | RGS16-Gao conf 74 | RGS4-Gao single inactive | RGS19-Gao conf 47
COc1ccccc1N1CCN(C(=O)CSc2nc(N)cc(=O)[nH]2)CC1	RGS7-Gao 277.0[activator], Avidin bead fluor 201 | RGS4-Gao HTS 88.2 | Avidin counter inactive | RGS8-Gao confirm inactive | RGS7-Gao confirm inactive | RGS16-Gao conf inactive | RGS4-Gao single inactive | RGS19-Gao conf inactive
CS(=O)(=O)N(CC(=O)Nc1cccnc1)c1ccc2c(c1)OCCO2	none
CCOC(=O)c1c(C)oc2ccc(NS(=O)(=O)c3cccs3)cc12	none
CC(C)COc1ccc(/C(O)=C2/C(=O)C(=O)N(CCN(C)C)C2c2ccncc2)cc1 (stereo unspecified)	none
Cc1ccc(Nc2ccc(S(=O)(=O)N3CCOCC3)cc2[N+](=O)[O-])cc1C	none
OCCSc1nc(-c2ccccc2)nc2c1CCC2	RGS16-Gao 15 | RGS4-Gao HTS 96 | Avidin counter inactive | RGS8-Gao confirm inactive | RGS7-Gao confirm inactive | RGS16-Gao conf inactive | RGS4-Gao single inactive | RGS19-Gao conf inactive
Cc1ccc(N2CN(Cc3cccnc3)CNC2=S)cc1	none
CCOc1ccc2[nH]c(=S)[nH]c2c1	none
COc1ccc(-c2cc(C(F)(F)F)n3ncc(C(=O)N(C)Cc4ccccc4)c3n2)cc1	none
Cc1cc(C)cc(OCC(=O)OCC(=O)Nc2c(C)n(C)n(-c3ccccc3)c2=O)c1	RGS7-Gao 153[activator] | RGS4-Gao HTS 145 | Avidin counter inactive | RGS8-Gao confirm inactive | RGS7-Gao confirm inactive | RGS16-Gao conf inactive | RGS4-Gao single inactive | RGS19-Gao conf inactive
OC1CCN(c2ncnc3c2nnn3Cc2c(F)cccc2Cl)CC1	RGS7-Gao 152.3[activator] (no result: Avidin bead fluor, RGS16-Gao) | RGS4-Gao HTS 130.8 | Avidin counter inactive | RGS8-Gao confirm inactive | RGS7-Gao confirm 70.2 | RGS16-Gao conf inactive | RGS4-Gao single inactive | RGS19-Gao conf inactive
CS(=O)(=O)N(CC(=O)NC1CCCC1)C1CCCCC1	none
Cc1ccccc1NC(=O)COC(=O)c1cc(=O)c2ccccc2o1	RGS4-Gao reg 41, RGS7-Gao 37, RGS8-Gao 48 | Avidin counter inactive | RGS8-Gao confirm inactive | RGS7-Gao confirm inactive | RGS16-Gao conf inactive | RGS4-Gao single inactive | RGS19-Gao conf inactive
O=C(NCCCN1CCCC1)c1cccc(N2CCCC2=O)c1	RGS4-Gao reg 18, RGS7-Gao 7.6, RGS8-Gao 10 | Avidin counter inactive | RGS8-Gao confirm inactive | RGS7-Gao confirm inactive | RGS16-Gao conf inactive | RGS4-Gao single inactive | RGS19-Gao conf inactive
Cc1cccc(OCCCC(=O)NCc2ccco2)c1	none
CCc1cccc(CC)c1NC(=O)C1CC(=O)N(c2ccc3c(c2)OCCO3)C1 (stereo unspecified)	RGS16-Gao -578.3 | RGS4-Gao HTS 85.8
Clc1ccc(Cl)c2sc(N3CCCC3)nc12	none
O=C1c2ccccc2C(=O)N1CCCCN(C(=O)c1ccc([N+](=O)[O-])cc1)c1ccc(Cl)cc1	none
Cc1nn(C)c(C(=O)NC2C3CC4CC(C3)CC2C4)c1Cl (stereo unspecified)	RGS16-Gao 9.8 | RGS4-Gao HTS 87.2 | Avidin counter inactive | RGS8-Gao confirm inactive | RGS7-Gao confirm inactive | RGS16-Gao conf inactive | RGS4-Gao single inactive | RGS19-Gao conf inactive
O=C(OCCCCN1C(=O)c2ccccc2C1=O)c1ccc(S(=O)(=O)N2CCCC2)cc1	GSH bead fluor 266
COC(=O)c1ccc(/C=C(\C#N)c2ccccn2)cc1	none
